Rows were chosen to be rich in hits. Some 5.2% of all compounds tested hit in one or more screens of this group.
Tau ThT inhib = inhibitors of human tau fibril formation, thioflavin T binding. P10636. recombinant tau K18 P301L, heparin-induced fibrillization, ThT fluorescence. Potency, µM (doses to about 57.4 µM), usual class: inhibitors. actives 2.1% (n = 270,000). AID 1460; note: nearly all actives have a fitted effect of over 55% in size
Target sequence (P10636 561-689 P618L limits assumed): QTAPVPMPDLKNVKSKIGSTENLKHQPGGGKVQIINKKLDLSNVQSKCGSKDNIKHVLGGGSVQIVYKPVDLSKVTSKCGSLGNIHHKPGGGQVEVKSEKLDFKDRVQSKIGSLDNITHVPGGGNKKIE
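Tau K18 P301L fragment (15 uM unlabeled plus 0.24 uM Alexa 594-labeled) in 100 mM sodium acetate pH 7 with compound, fibrillization induced by 20 uM heparin for 6 hr at 37 C. Thioflavin T (30 uM) added, fluorescence read after 1 hr (ex 450, em 510 nm).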
Sfp PPTase inh = blocks B. subtilis Sfp PPTase activity; actives 3.5% (n = 310,000); Q9F4F7; Biochemical Sfp PPTase activity, qHTS; Potency, µM, actives largely listed as inhibitors;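 note: the enzyme is Sfp with the accession as filed and its product quenches rhodamine fluorescence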
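Sfp 15 nM + cpd, 15 min RT; start w/ rhodamine-CoA 5 uM, BHQ-2-YbbR 12.5 uM (final); 50 mM Hepes pH 7.6, 10 mM MgCl2, 0.01% NP-40, 0.01% BSA; read 525/598 nm at 0 and 30 min.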
Tau fluor cs = counter-screen for tau fibril formation inhibitors | tau K18 P301L (four-repeat tau fragment) Alexa594 fluorescence, heparin fibrillization | Potency, µM (highest dose often 57.7 µM) | actives 0.93% (n = 280,000); note: nearly all actives have a fitted effect of over 55% in size
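Human K18 P301L tau (15 uM unlabeled plus 0.24 uM Alexa 594-labeled, final) in 100 mM sodium acetate pH 7 was mixed with compound and 20 uM heparin and incubated 6 hr at 37 C.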
FBPA coupling cs = inhibits coupling enzyme system, counter-screen for aldolase hits; coupling enzyme system counterscreen, AmpLite Red fluorescence; activity change, negative = inhibition, % at 58.2 µM, hits read low; actives 0.67% (n = 290,000); AID 2472; in the data active = activity change below about -30%
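Coupling enzymes only (glyceraldehyde-3-phosphate) + compound, at 57.5 uM final, 10 min RT; add substrate/coupling/AmpLite Red mix, 20 min RT; fluorescence ex 525/em 598 nm. Actives flag coupling-system interference.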
Tau FP inhib = inhibitors of human tau fibril formation. actives 0.39% (n = 280,000). AID 1468. P10636. Potency, µM (top dose mostly 57.7 µM), hits mostly inhibitors. K18 P301L tau heparin fibrillization, Alexa594 FP, 6 h; note: nearly all actives have a fitted effect of over 55% in size
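FP of Alexa 594-tau after heparin (20 uM) induction. Substrate: human K18 P301L, 15 uM unlabeled, 0.24 uM labeled. Buffer 100 mM sodium acetate pH 7. 6 hr, 37 C.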
A number is an active result; - = inactive; ? = inconclusive; . = no result given; ! = not active in a repeat; [ ] = dose if it differs, or a comment. Unless noted, calls come from the whole dose curve; as a rule, active = well fitted curve in the direction sought with a large enough effect; inconclusive = small, poorly fitted or top-dose-only effect, or another doubt; inactive = no such curve, though single readings can be large; an effect the other way counts as inactive or inconclusive.

SMILES | Tau ThT inhib | Sfp PPTase inh | Tau fluor cs | FBPA coupling cs | Tau FP inhib
Cc1cc(/C=N/NC(=O)C(O)(c2ccccc2)c2ccccc2)c(C)n1-c1ccccc1 | - | - | - | - | -
CCN(CC)CCCN1C=C2C(=O)C(C)(OC(=O)CCc3ccccc3)C(=O)C=C2C=C1c1ccc(C#N)cc1 (stereo unspecified) | 13µM! | - | ? | - | ?
COc1ccc(-c2cc(C)no2)cc1S(=O)(=O)N1CCc2ccccc21 | ? | . | 28µM[fluorescent] | . | -
NC(C(=O)O)c1cc(O)c(Cl)c(O)c1 (stereo unspecified) | - | - | - | . | -
COc1ccccc1CNc1ncnc2ccc(-c3ccc(N(C)C)cc3)cc12 | 11.2µM | ? | 10µM[quencher] | - | ?
COc1cc(OC)c(NC(=O)c2ccc3c(c2)N(Cc2ccc(C)cc2)CCS3)cc1Cl | - | . | ? | . | -
CCOC(=O)CSc1nc(C)cc(C)c1C#N | - | 56.2µM | - | - | -
COc1ccc(-c2n[nH]c(C)c2-c2ccc(Cl)cc2)c(O)c1OC | ? | - | - | - | -
N#CCCN1CCN(Cn2c3ccccc3c3ccccc32)CC1 | - | - | - | - | -
NCC1O[C@@H](OC2C(N)CC(N)C(O)C2O[C@@H]2OC(CO)C(O)C2O)C(N)C(O)C1O (stereo partly specified) | - | - | - | - | -
Cc1ccc2c(c1)c1ccc3c(c1n2C)C(=O)C=CC3=O | . | 2.51µM | 0.891µM[quencher] | - | ?
O=C(Nc1ccccc1)c1cc2c(-c3ccccc3)nn(-c3ccccc3)c2s1 | - | . | ? | . | 20µM
Cc1ccc(Nc2ccc(N3CCN(C(=O)c4cccc([N+](=O)[O-])c4)CC3)nn2)cc1 | ? | . | ? | . | -
O=C(CCc1ccc(Oc2cc([N+](=O)[O-])cc([N+](=O)[O-])c2)cc1)N1CCCCCC1 | ? | 18µM | - | - | -
CCCCCCCCCCCCCC[C@@H](O)[C@@H](O)[C@@H](N)CO | . | ? | . | - | .
O=C(NCc1cccnc1)c1ccc(-c2ccccc2[N+](=O)[O-])o1 | - | - | - | - | -
CCc1c(C)sc(NC(=O)c2cc(C)no2)c1C#N | ? | ? | - | - | -
O=C(Nc1ccc(Cl)cc1)Nc1ccc2c(c1)N1CCN=C1S2 | - | - | 14µM[quencher] | - | -
CC(=O)c1ccc(N2CCN(c3ccc(S(=O)(=O)NCCN(C)C)cc3[N+](=O)[O-])CC2)cc1 | . | - | - | - | -
O=c1c(C/C=C/c2ccccc2)c(O)ccn1CCc1c[nH]c2ccccc12 | - | - | 18µM[quencher] | - | -
CC(C)Nc1nnc(SCc2cc(=O)n3ccsc3n2)s1 | - | 56.2µM | - | - | -
CC1(OC(=O)C2CCCC2)C(=O)C=C2C=C(c3ccsc3)N(CCN3CCOCC3)C=C2C1=O (stereo unspecified) | ? | - | -[11.6 µM] | -43.8 | ?
Nc1cc([N+](=O)[O-])ccc1Nc1ccc(O)cc1 | 13µM | 56µM | 20µM[quencher] | - | ?
COCOc1ccc(OC)cc1C(=O)/C=C/c1ccc(OC)c(Br)c1 | ? | - | - | - | ?
COC/C=C/C1=CC2=CC(=O)C(C)(OC(=O)c3cnc4ccccc4n3)C(=O)C2=CN1CCN1CCOCC1 (stereo unspecified) | 15.8µM | - | ? | - | ?
SMILES | Tau ThT inhib | Sfp PPTase inh | Tau fluor cs | FBPA coupling cs | Tau FP inhib
Cc1ccc(CO)cc1Nc1ncnc2onc(-c3ccc(F)cc3)c12 | - | . | - | . | -
CC(=O)Oc1ccc(C(=O)[C@H]2[C@H]3C(=O)N(c4ccc(C)cc4)C(=O)[C@H]3[C@@H]3C=CC=NN32)cc1 | ? | - | - | - | -
Cc1ccc(OCCCCn2ccnc2)c([N+](=O)[O-])c1 | - | 56µM | - | - | -
O=C(C1=C(Nc2ccccc2)c2ccccc2S(=O)(=O)N1)c1ccccc1 | ? | 89µM | - | - | ?
O=C(NCc1ccccn1)c1cc(-c2ccc(-c3ccccc3)cc2)nc2ccccc12 | - | 25µM | - | - | -
COCc1cc(C)nc(SCC(=O)c2ccc(O)c(O)c2)c1C#N | ? | 56.2µM | ? | - | -
O=C1C(NS(=O)(=O)c2cccs2)=C(N2CCN(c3cccc(Cl)c3)CC2)C(=O)c2ccccc21 | 4µM | - | 8.9µM[quencher] | - | ?
O=C1CC(c2ccccc2F)c2c(c3ccccc3[nH]c2=O)O1 (stereo unspecified) | . | - | - | - | -
CN1C(=S)N(c2cccnc2)C(=O)/C1=C\c1ccc(N(C)C)cc1 | 4µM | ? | ? | - | -
CC1CC=CC2C1C(=O)N(Cc1ccccc1)C2c1ccc(F)c(/C=C/c2ccccc2)c1 (stereo unspecified) | . | - | . | - | .
Cc1sc2nc(SCC(=O)Nc3c(C)n(C)n(-c4ccccc4)c3=O)n(C)c(=O)c2c1C | ? | 50.1µM | - | - | -
CC1CN(C(=O)N2CCC(C(=O)NCCCc3ccccc3)CC2)c2ccccc2O1 (stereo unspecified) | - | . | - | . | ?
Cc1nc(SCC(=O)O)n[nH]1 | - | - | - | - | -
CCc1c2c(nc3ccc(OC)cc13)-c1nc3ccccc3c(=O)n1C2 | . | - | . | - | .
CCOC(=O)c1c(CSC(=N)N)n(C)c2cc(Br)c(OC(C)=O)cc12 | ? | - | ? | - | -
IC(I)I | . | 44.7µM | . | . | .
COc1ccc2[nH]c(=O)c(C(c3nnnn3CC3CCCO3)N3CCc4ccccc4C3)cc2c1 (stereo unspecified) | - | - | - | - | -
Cc1ccc(S(=O)(=O)n2nc(-c3ccco3)nc2N)cc1 | - | 89µM | - | - | -
Cc1ccc(CNc2oc(C)nc2C#N)cc1 | ? | - | 11µM[quencher] | - | ?
Cc1ccc(NC(=O)CSc2nnc3c(n2)[nH]c2ccccc23)cc1 | . | - | . | - | .
CC(=O)Nc1ccc(-c2nnc(SCC(=O)c3ccc4c(c3)Cc3ccccc3-4)n2C)cc1 | ? | 89µM | - | - | -
COc1ccccc1CNC(=O)c1ccc2c(c1)CCN2S(=O)(=O)c1ccc(Cl)cc1 | - | . | - | . | -
Cc1ccc(S(=O)(=O)Nc2cc(=O)[nH]c(SCC(=O)Nc3cccc(C)c3)n2)cc1 | . | - | ? | - | 16µM
C=CCC(Nc1ccccc1)C12C=CC(O1)C(C(=O)OC)=C2C(=O)OC (stereo unspecified) | 7.9µM | - | - | - | -
Cc1cc(C)cc(NC(=O)C2CCCN(c3nnc(C)c4c(C)n(-c5ccccc5)nc34)C2)c1 (stereo unspecified) | - | . | - | . | -
SMILES | Tau ThT inhib | Sfp PPTase inh | Tau fluor cs | FBPA coupling cs | Tau FP inhib
COc1ccc(CC(=O)c2c(O)cc(O)cc2O)cc1OC | - | - | ? | - | -
CC1(C)CC(=O)C2=C(C1)OC1=C(C(=O)CC(C)(C)C1)C2c1ccc(O)c([N+](=O)[O-])c1 | - | - | - | - | -
CC(=O)OC[C@@H]1O[C@@H](O/N=C2/C[C@@H](O)[C@@H](O)[C@@H]3[C@@H]4C(=O)N(C(C)(C)C)C(=O)[C@H]4CC[C@H]23)[C@H](OC(C)=O)[C@H](OC(C)=O)[C@@H]1OC(C)=O | ? | - | ? | - | ?
COC(=O)c1ccc(CSc2ncnc3ccccc23)o1 | ? | - | - | - | -
COC(=O)C1=C(C)Nc2[nH]c(=S)[nH]c(=O)c2C1c1ccc(O)cc1 (stereo unspecified) | - | 6.3µM | - | - | -
COc1ccc(C(C)C(=O)c2ccc(O)cc2O)cc1 (stereo unspecified) | - | - | ? | - | ?
FC(F)(F)c1ccccc1/C=N/n1c(COc2ccccc2)n[nH]c1=S | . | 50.1µM | . | - | .
CCOc1ccc(CC(=O)Nc2sc(Cc3ccccc3)c(C)c2C(N)=O)cc1OCC | ? | 20µM | - | - | -

Assay outcomes deposited in PubChem by National Center for Advancing Translational Sciences (NCATS).
